Compounds with a hit are over-represented: about 6.8% of the library has one in this group of screens.
C diff HTS: inhibitors of Clostridium difficile growth; growth activity, negative = inhibition, % at 16 µg/mL (by protocol); AID 1259249; Clostridium difficile clinical isolate growth, OD600, 24 h; stronger effect = lower value; actives 0.25% (n = 86,000);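 active = mean growth activity at or below -80% and every replicate also at or below -80%; inconclusive = mean at or below -80% but some replicate above -80%; inactive = mean growth activity above -80%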;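 note: 0% = DMSO wells and -100% = levofloxacin 16 µg/mL wells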
T cruzi growth-1: T. cruzi proliferation inhibition; T. cruzi beta-gal in NIH3T3, GalScreen luminescence, 90 h; actives 5.9% (n = 77,000); inhibition, % at 8.34 µM; AID 624255;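 active = mean inhibition above about 93%, with at least 55% of replicates each passing it, limit read from the data, passing the limit was not always enough; inconclusive = only one of those two conditions holds; inactive = neither condition holds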
Pf Dd2 growth: P. falciparum Dd2 growth inhibition; SYBR Green, 72 h; stronger effect = lower value; actives 2.3% (n = 94,000); activity change, % at 10 µM; in the data active = activity change below about -80%; inconclusive = no clear call, values can overlap the other calls
T cruzi growth-2: inhibitors of T. cruzi proliferation | shares compounds with T cruzi growth-1 | T. cruzi beta-gal in NIH3T3, GalScreen luminescence, 90 h | inhibition, % at 8.35 µM | actives 72% (n = 5,600) | AID 651739;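 active = mean replicate inhibition above about 95% and at least 55% of replicates individually reaching it, limit read from the data; inconclusive = only one of the two criteria is met; inactive = neither criterion is met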
T cruzi growth-3: inhibitors of T. cruzi proliferation. shares compounds with T cruzi growth-1. T. cruzi beta-gal in NIH3T3, GalScreen luminescence, 90 h. inhibition, % at 2.09 µM. actives 21% (n = 5,600);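 active = mean inhibition above about 95%, with at least 55% of replicates also reaching it, limit read from the data; inconclusive = meets just one of the two conditions; inactive = meets neither condition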;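 note: plate controls were neutral control median for no effect and positive control median for full effect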
NIH3T3 tox: cytotoxicity in mouse NIH/3T3 fibroblasts. shares compounds with T cruzi growth-1. AID 651742. actives 14% (n = 5,600). cytotoxicity (signal decrease), % at 8.35 µM. NIH/3T3 viability, CellTiter-Glo ATP luminescence, 90 h;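 active = mean signal decrease across replicates above about 35% based on untreated-well scatter, with enough replicates individually passing, limit read from the data; inconclusive = no rule stated though some were filed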;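 note: 0% = median of neutral control wells and 100% = median of positive control wells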
3T3 cytotox 2: cytotoxicity in mouse NIH/3T3 fibroblasts; AID 651744; NIH/3T3 viability, CellTiter-Glo ATP luminescence, 90 h; actives 56% (n = 5,600); shares compounds with T cruzi growth-1; inhibition, % at 24.9 µM;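 active = mean loss of cell viability signal at or above a set limit, and enough replicates individually reaching it; inconclusive = meets only the mean limit or only the replicate share; inactive = meets neither condition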;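 note: 0% = median of neutral control wells and 100% = median of positive control wells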
* marks the source's active call; other numbers are inactive results; ? = inconclusive; nt = no result given; ! = a repeat was not active.

SMILES	C diff HTS	T cruzi growth-1	Pf Dd2 growth	others
CO[C@H](CN(C)S(=O)(=O)c1ccccc1)[C@H](C)CN(C(=O)Nc1ccccc1F)[C@H](C)CO	nt	-5	1
COc1ccc(NC(=O)Nc2ccc3c(c2)C(=O)N([C@H](C)CO)C[C@H](C)[C@H](CN(C)C(=O)Nc2ccc(F)cc2)OCCCC[C@@H](C)O3)cc1	-4	60	27
CN1C(=O)c2cc(NC(=O)c3ccc(C(F)(F)F)cc3)ccc2OC[C@@H]2O[C@@H](CC(=O)NC3Cc4ccccc4C3)CC[C@H]21	36	100*	-12	T cruzi growth-2=106*;T cruzi growth-3=49;NIH3T3 tox=?;3T3 cytotox 2=43*
C[C@H](CO)N1C[C@H](C)[C@@H](CN(C)C(=O)Nc2ccccc2)OCCCC[C@H](C)Oc2ccc(NC(=O)Cc3ccccc3)cc2C1=O	nt	16	29
CCC(=O)N1[C@H](CN(CC)C(=O)c2cccc(F)c2)[C@H](c2ccccc2)[C@@H]1CO	-6	13	-56
CCCC#Cc1ccc([C@@H]2[C@@H](CO)N3CCCCN(C(=O)c4ccc5c(c4)OCO5)C[C@@H]23)cc1	0	122*	-9	T cruzi growth-2=107*;T cruzi growth-3=76;NIH3T3 tox=38*;3T3 cytotox 2=102*
C/C=C/c1ccc2c(c1)O[C@@H](CN(C)Cc1ccncc1)[C@H](C)CN([C@@H](C)CO)S2(=O)=O	4	108*	-53	T cruzi growth-2=108*;T cruzi growth-3=105*;NIH3T3 tox=32;3T3 cytotox 2=57*
CO[C@@H]1CN(C)C(=O)c2cc(NS(=O)(=O)c3cccc(C)c3)ccc2OC[C@@H](C)NC[C@H]1C	nt	-6	-43
CC(=O)N1[C@@H]2c3cccc(=O)n3C[C@@H]2[C@@H](CO)[C@@H]1C(=O)NCc1ccc(F)cc1	1	22	4
C[C@@H]1CN([C@H](C)CO)C(=O)c2cc(C#CCN(C)C)cnc2O[C@H]1CN(C)Cc1ccccc1F	-1	101*	-10	T cruzi growth-2=83;T cruzi growth-3=29;NIH3T3 tox=15;3T3 cytotox 2=5
CC(C)NC(=O)N(C)C[C@@H]1Oc2c(NC(=O)C3CCOCC3)cccc2C(=O)N([C@@H](C)CO)C[C@@H]1C	-2	12	23
COc1ccc(S(=O)(=O)N(C)C[C@@H]2Oc3c(NC(=O)CCCCCC(=O)Nc4ccccc4N)cccc3C(=O)N([C@@H](C)CO)C[C@H]2C)cc1	1	nt	-83*
COc1ccc(S(=O)(=O)N(C)C[C@@H]2OCCCC[C@@H](C)Oc3ccc(NS(=O)(=O)c4ccc(F)cc4)cc3C(=O)N([C@@H](C)CO)C[C@H]2C)cc1	7	101*	-2	T cruzi growth-2=103*;T cruzi growth-3=65;NIH3T3 tox=-31;3T3 cytotox 2=-6
C[C@@H]1CCCCO[C@H](CN(C)Cc2ccccc2)[C@@H](C)CN([C@H](C)CO)C(=O)c2cc(NC(=O)Nc3cccc4ccccc34)ccc2O1	1	nt	23
COc1ccc2c3c([nH]c2c1)[C@@H](CO)N(Cc1ccccc1F)CC31CN(CC2CC2)C1	23	nt	-62
C[C@@H]1CN([C@@H](C)CO)C(=O)Cc2cc(NC(=O)C3CC3)ccc2O[C@@H]1CN(C)Cc1ccc2c(c1)OCO2	-5	42	-15
C[C@@H]1CN([C@@H](C)CO)C(=O)c2c(c3ccccc3n2C)-c2ccccc2CO[C@H]1CN(C)S(C)(=O)=O	nt	21	6
COc1ccccc1S(=O)(=O)N(C)C[C@@H]1Oc2cc(/C=C/c3ccccc3)ccc2S(=O)(=O)N([C@H](C)CO)C[C@H]1C	8	124*	?	T cruzi growth-2=105*;T cruzi growth-3=103*;NIH3T3 tox=63*;3T3 cytotox 2=71*
CC(C)CC#Cc1ccc2c(c1)O[C@H](CN(C)C(=O)NC1CCCC1)[C@H](C)CN([C@@H](C)CO)S2(=O)=O	-7	120*	10	T cruzi growth-2=110*;T cruzi growth-3=79;NIH3T3 tox=20;3T3 cytotox 2=81*
COCC(=O)N1CC[C@@H]2[C@H](CO)Nc3ccc(C#Cc4ccccc4)cc3[C@@H]21	-6	35	-11
Cc1ccc(S(=O)(=O)N(C)C[C@H]2OCCCC[C@@H](C)Oc3ccc(NC(=O)NC4CCCCC4)cc3C(=O)N([C@@H](C)CO)C[C@@H]2C)cc1	-5	83	?
C[C@@H]1CCCCO[C@@H](CN(C)S(=O)(=O)c2ccccc2)[C@H](C)CN([C@@H](C)CO)C(=O)c2cc(NS(=O)(=O)c3ccc(F)cc3)ccc2O1	-2	63	-52
COCC(=O)Nc1ccc2c(c1)C(=O)N(C)C[C@@H](OC)[C@@H](C)CN(C(=O)c1ccccc1)[C@H](C)CO2	nt	8	33
CN1C(=O)c2cc(NC(=O)c3ccc(F)c(F)c3)ccc2OC[C@@H]2O[C@H](CC(=O)N[C@H]3CCN(Cc4ccccc4)C3)CC[C@@H]21	-15	104*	nt	T cruzi growth-2=104*;T cruzi growth-3=82;NIH3T3 tox=0;3T3 cytotox 2=32*
COc1cccc(-c2ccc3c(c2)O[C@H](CN(C)C(=O)C2CCC2)[C@H](C)CN([C@@H](C)CO)S3(=O)=O)c1	-1	103*	-39	T cruzi growth-2=95*;T cruzi growth-3=58;NIH3T3 tox=57*;3T3 cytotox 2=78*
SMILES	C diff HTS	T cruzi growth-1	Pf Dd2 growth	others
CC(C)NC(=O)Nc1cccc2c1O[C@H](CN(C)C(=O)Nc1ccc3c(c1)OCO3)[C@@H](C)CN([C@@H](C)CO)C2=O	nt	10	16
O=C(c1ccccn1)N1CC(=O)N2[C@H](CO)[C@@H](c3ccc(C#CCc4ccccc4)cc3)[C@@H]2C1	3	nt	?
O=C(C[C@@H]1CC[C@H]2[C@@H](COC[C@@H](O)CN2Cc2ccc(Oc3ccccc3)cc2)O1)N1CCOCC1	nt	-10	1
CCCN(C)C[C@@H]1Oc2cc(C#Cc3ccccc3)ccc2S(=O)(=O)N([C@@H](C)CO)C[C@@H]1C	11	111*	-79	T cruzi growth-2=113*;T cruzi growth-3=72;NIH3T3 tox=4;3T3 cytotox 2=104*
Cc1ccc(S(=O)(=O)Nc2ccc3c(c2)C(=O)N([C@@H](C)CO)C[C@@H](C)[C@H](CN(C)S(=O)(=O)c2cccs2)OCCCC[C@H](C)O3)cc1	-8	nt	nt
CC(C)NC(=O)N(C)C[C@H]1Oc2c(NC(=O)c3nc4ccccc4s3)cccc2C(=O)N([C@@H](C)CO)C[C@@H]1C	-1	27	-34
COc1ccccc1CNC(=O)C[C@H]1C[C@@H]2c3cc(NC(=O)Nc4ccc(C(F)(F)F)cc4)ccc3O[C@@H]2[C@@H](CO)O1	4	140*	?	T cruzi growth-2=110*;T cruzi growth-3=101*;NIH3T3 tox=0;3T3 cytotox 2=14
COc1ccc(C#Cc2ccc([C@H]3[C@H]4CN(C(=O)c5ccncc5)CCCCN4[C@H]3CO)cc2)cc1	-10	105*	3	T cruzi growth-2=64;T cruzi growth-3=-18;NIH3T3 tox=50*;3T3 cytotox 2=54*
CC(C)CC#Cc1ccc([C@@H]2[C@H]3CN(C(=O)Nc4cc(F)ccc4F)CC(=O)N3[C@H]2CO)cc1	-5	nt	-43
CC(C)[C@@H]1COCc2cn(nn2)CC[C@H](Cc2ccccc2)C(=O)N1	5	nt	nt
CN1C(=O)c2cc(NC(=O)c3cnccn3)ccc2OC[C@H]2O[C@@H](CC(=O)N[C@H]3CCN(Cc4ccccc4)C3)CC[C@H]21	-3	114*	?	T cruzi growth-2=104*;T cruzi growth-3=103*;NIH3T3 tox=-9;3T3 cytotox 2=-10
